# Results published in PubChem BioAssay AID1159580 (chemical genetic matrix, 2015).
# In all, about 5,500 compounds went through this assay and about 2,000 (36%) were called active. Inconclusive results (about 18%) are left out. Some of the results follow. Unmarked numbers belong to inactive results. Cut-off read from the data, not from the text of the source: active = normalized growth mostly below about 0.91 (no sharp cut-off); inconclusive = no clear call, values can overlap the other calls; inactive = mostly above about 0.92.
# Assay: chemical genetic growth profiling, strain panel (AID 1159580);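 note: tested at 20 µM; growth read once vehicle control cultures reached saturation at 30 °C; 1 = growth at the plate median or of vehicle wells; lower values mean less growth of the strain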
# Conditions: S. cerevisiae deletion strains, growth OD
# [1] = locus YAL040C, strain CLN3, stronger effect = lower value
# [2] = locus YCL061C, strain MRC1 (second series), stronger effect = lower value
# [3] = locus YDR150W, strain NUM1, stronger effect = lower value
# [4] = locus YDR363W, strain ESC2, stronger effect = lower value
# [5] = locus YER002W, strain NOP16, stronger effect = lower value
# [6] = locus YGR078C, strain PAC10, stronger effect = lower value
# [7] = locus YNL128W, strain TEP1, stronger effect = lower value
# [8] = locus YNL175C, strain NOP13, stronger effect = lower value
# [9] = locus YNL197C, strain WHI3, stronger effect = lower value
# [10] = locus YNL224C, strain SQS1, stronger effect = lower value
# [11] = locus YOR083W, strain WHI5 (second series), stronger effect = lower value
# [12] = locus YPL241C, strain CIN2, stronger effect = lower value
# [13] = locus YMR263W, strain SAP30, stronger effect = lower value
smiles,measurement,setting,value
COc1cc2nc(N3CC=[N+](C(=O)c4ccco4)CC3)nc(N)c2cc1OC,normalized growth,[1],1.02
same,normalized growth,[2],1
same,normalized growth,[3],1
same,normalized growth,[4],1.01
same,normalized growth,[5],1.01
same,normalized growth,[6],1.01
same,normalized growth,"locus YGR229C, strain SMI1, stronger effect = lower value",1.01
same,normalized growth,[7],1
same,normalized growth,"locus YNL153C, strain GIM3, stronger effect = lower value",0.978
same,normalized growth,[8],0.998
same,normalized growth,[9],1.01
same,normalized growth,[10],1.06
same,normalized growth,[11],1.01
same,normalized growth,[12],1
COc1cc2nc(N3CCN(C(=O)C4COc5ccccc5O4)CC3)nc(N)c2cc1OC (stereo not drawn),normalized growth,[1],0.982
same,normalized growth,[2],0.985
same,normalized growth,[4],1.07
same,normalized growth,[5],1.01
same,normalized growth,[6],0.986
same,normalized growth,"locus YHR030C, strain SLT2, stronger effect = lower value",1.03
same,normalized growth,"locus YHR079C, strain IRE1, stronger effect = lower value",0.981
same,normalized growth,"locus YJL095W, strain BCK1, stronger effect = lower value",0.983
same,normalized growth,"locus YJR066W, strain TOR1, stronger effect = lower value",0.968
same,normalized growth,"locus YLR113W, strain HOG1, stronger effect = lower value",0.999
same,normalized growth,[13],1.01
same,normalized growth,[7],1.01
same,normalized growth,[8],0.99
same,normalized growth,"locus YNL183C, strain NPR1, stronger effect = lower value",0.939
same,normalized growth,[9],0.947
same,normalized growth,[10],1.01
same,normalized growth,[11],0.988
same,normalized growth,"locus YOR231W, strain MKK1, stronger effect = lower value",0.983
same,normalized growth,"locus YPL256C, strain CLN2, stronger effect = lower value",0.988
COc1cc2nc(N3CCN(C(=O)OCc4ccccc4)C(C(=O)NC(C)(C)C)C3)nc(N)c2cc1OC (stereo not drawn),normalized growth,[1],0.999
same,normalized growth,[2],0.984
same,normalized growth,[3],0.997
same,normalized growth,[4],0.967
same,normalized growth,[5],1.14 [resistant] (active)
same,normalized growth,[6],1.01
same,normalized growth,[13],0.993
same,normalized growth,"locus YMR307W, strain GAS1, stronger effect = lower value",0.989
same,normalized growth,[7],1.08
same,normalized growth,[8],1.02
same,normalized growth,[9],1.03
same,normalized growth,[10],1.03
same,normalized growth,"locus YNL322C, strain KRE1, stronger effect = lower value",0.985
same,normalized growth,[11],1.07
same,normalized growth,[12],0.991
